Data as given in PubChem BioAssay AID1159580 (chemical genetic matrix, 2015).
Several values for one entry are separate records, joined by “and”; a condition that tells them apart may be missing. Equal values may be shown once. About 2,000 (36%) of roughly 5,500 compounds were called active. Not shown: some 18% with an inconclusive outcome. No stated cut-off is given here; in the data, active means normalized growth mostly below about 0.91 (no sharp cut-off); inconclusive means no clear call, values can overlap the other calls; inactive means mostly above about 0.92. Some of the results follow.

Test: chemical genetic growth profiling, strain panel (AID 1159580);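 further: tested at 20 µM; growth read once vehicle control cultures reached saturation at 30 °C; 1 = growth at the plate median or of vehicle wells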
Conditions: S. cerevisiae deletion strains, growth OD

Measured: normalized growth

COc1ccc2c(c1)OCC(Cc1ccc(OC)c(OC(C)=O)c1)C2=O (configuration not stated)
inactive: locus YAL013W, strain DEP1, stronger effect = lower value 0.979 | locus YAL021C, strain ccr4, stronger effect = lower value 0.974 | locus YAL026C, strain drs2, stronger effect = lower value 0.967 | locus YAL030W, strain snc1, stronger effect = lower value 0.973 | locus YBL061C, strain skt5, stronger effect = lower value 0.967 | locus YBR009C, strain hhf1, stronger effect = lower value 0.983 | locus YBR021W, strain FUR4, stronger effect = lower value 0.883 | locus YBR023C, strain chs3, stronger effect = lower value 0.965 | locus YBR171W, strain sec66, stronger effect = lower value 0.962 | locus YBR229C, strain ROT2, stronger effect = lower value 0.996 | locus YBR231C, strain swc5, stronger effect = lower value 0.969 | locus YBR279W, strain paf1, stronger effect = lower value 0.973 | locus YCL011C, strain gbp2, stronger effect = lower value 0.985 | locus YCL016C, strain dcc1, stronger effect = lower value 0.985 | locus YCL029C, strain bik1, stronger effect = lower value 1.01 | locus YCL061C, strain MRC1, stronger effect = lower value 0.976 | locus YCL069W, strain vba3, stronger effect = lower value 0.982 | locus YCR088W, strain abp1, stronger effect = lower value 0.984 | locus YDL005C, strain med2, stronger effect = lower value 0.963 | locus YDL035C, strain GPR1, stronger effect = lower value 0.99 | locus YDL040C, strain nat1, stronger effect = lower value 0.96 | locus YDL074C, strain BRE1, stronger effect = lower value 1.01 | locus YDL101C, strain DUN1, stronger effect = lower value 0.988 | locus YDL134C, strain PPH21, stronger effect = lower value 0.952 | locus YDL185W, strain tfp1, stronger effect = lower value 1.02 | locus YDL192W, strain arf1, stronger effect = lower value 1 | locus YDR001C, strain nth1, stronger effect = lower value 0.982 | locus YDR069C, strain doa4, stronger effect = lower value 0.958 | locus YDR101C, strain arx1, stronger effect = lower value 0.996 | locus YDR137W, strain rgp1, stronger effect = lower value 0.959 | locus YDR150W, strain NUM1, stronger effect = lower value 0.982 | locus YDR159W, strain sac3, stronger effect = lower value 0.975 | locus YDR162C, strain NBP2, stronger effect = lower value 0.957 | locus YDR195W, strain ref2 1.04 | locus YDR297W, strain sur2, stronger effect = lower value 0.978 | locus YDR318W, strain mcm21, stronger effect = lower value 0.992 | locus YDR334W, strain swr1, stronger effect = lower value 0.973 | locus YDR335W, strain msn5, stronger effect = lower value 0.984 | locus YDR388W, stronger effect = lower value 0.998 | locus YDR392W, strain spt3, stronger effect = lower value 0.781 | locus YDR502C, strain sam2, stronger effect = lower value 0.992 | locus YEL003W, strain gim4, stronger effect = lower value 0.992 | locus YEL037C, strain rad23, stronger effect = lower value 0.978 | locus YEL061C, strain CIN8 (second series), stronger effect = lower value 0.984 | locus YEL061C, strain CIN8, stronger effect = lower value 0.993 | locus YER015W, strain faa2, stronger effect = lower value 0.98 | locus YER016W, strain bim1, stronger effect = lower value 0.977 | locus YER110C, stronger effect = lower value 1.02 | locus YER111C, strain swi4, stronger effect = lower value 0.972 | locus YER155C, strain BEM2 (second series), stronger effect = lower value 0.952 | locus YER155C, strain BEM2, stronger effect = lower value 0.981 | locus YER167W, strain BCK2, stronger effect = lower value 0.993 | locus YFR010W, strain ubp6, stronger effect = lower value 0.969 | locus YGL078C, strain dbp3, stronger effect = lower value 1 | locus YGL086W, strain mad1, stronger effect = lower value 1.01 | locus YGL167C, strain pmr1, stronger effect = lower value 0.957 | locus YGL173C, strain kem1, stronger effect = lower value 0.954 | locus YGL227W, strain vid30, stronger effect = lower value 0.979 | locus YGL240W, strain doc1, stronger effect = lower value 0.99 | locus YGL248W, strain PDE1, stronger effect = lower value 0.99 | locus YGL253W, strain hxk2, stronger effect = lower value 0.93 | locus YGR078C, strain PAC10, stronger effect = lower value 0.977 | locus YGR135W, strain pre9, stronger effect = lower value 1 | locus YGR252W, strain gcn5, stronger effect = lower value 1.01 | locus YHR013C, strain ard1, stronger effect = lower value 0.95 | locus YHR027C, strain rpn1, stronger effect = lower value 0.995 | locus YHR030C, strain SLT2, stronger effect = lower value 1 and 1.05 | locus YHR079C, strain IRE1 (second series), stronger effect = lower value 0.987 | locus YHR079C, strain IRE1, stronger effect = lower value 1.01 | locus YHR094C, strain hxt1, stronger effect = lower value 0.992 | locus YHR129C, strain ARP1, stronger effect = lower value 0.998 | locus YHR142W, strain chs7, stronger effect = lower value 0.965 | locus YHR200W, strain rpn10, stronger effect = lower value 1.01 | locus YIL066C, strain RNR3, stronger effect = lower value 0.982 | locus YIL073C, strain SPO22, stronger effect = lower value 0.996 | locus YIL125W, strain kgd1, stronger effect = lower value 1 | locus YIR030C, strain dcg1, stronger effect = lower value 0.987 | locus YJL092W, strain hpr5, stronger effect = lower value 0.98 | locus YJL095W, strain BCK1 (second series), stronger effect = lower value 0.973 | locus YJL095W, strain BCK1, stronger effect = lower value 0.991 and 1.05 | locus YJL115W, strain asf1, stronger effect = lower value 0.983 | locus YJL129C, strain trk1, stronger effect = lower value 0.945 | locus YJL134W, strain LCB3, stronger effect = lower value 1 | locus YJL154C, strain vps35, stronger effect = lower value 0.98 | locus YJL164C, strain tpk1, stronger effect = lower value 0.97 | locus YJL166W, strain qcr8, stronger effect = lower value 0.961 | locus YJL168C, strain set2, stronger effect = lower value 0.99 | locus YJL187C, strain SWE1 (second series), stronger effect = lower value 0.991 | locus YJL187C, strain SWE1, stronger effect = lower value 0.978 | locus YJR043C, strain POL32, stronger effect = lower value 1.01 | locus YJR066W, strain TOR1, stronger effect = lower value 1 | locus YJR075W, strain HOC1, stronger effect = lower value 0.983 | locus YKL009W, strain mrt4, stronger effect = lower value 0.993 | locus YKL068W, stronger effect = lower value 0.984 | locus YKL085W, strain MDH1 (second series), stronger effect = lower value 0.982 | locus YKL085W, strain MDH1, stronger effect = lower value 0.982 | locus YKL160W, strain elf1, stronger effect = lower value 0.98 | locus YKL190W, strain CNB1, stronger effect = lower value 0.974 | locus YKR001C, strain vps1, stronger effect = lower value 1.01 | locus YKR026C, strain gcn3, stronger effect = lower value 0.971 | locus YKR091W, strain srl3, stronger effect = lower value 0.974 | locus YLL001W, strain dnm1, stronger effect = lower value 0.979 | locus YLL026W, stronger effect = lower value 0.976 | locus YLL041C, strain sdh2, stronger effect = lower value 0.987 | locus YLR027C, strain aat2, stronger effect = lower value 0.97 | locus YLR039C, strain RIC1, stronger effect = lower value 1.04 | locus YLR058C, strain SHM2, stronger effect = lower value 0.995 | locus YLR102C, strain apc9, stronger effect = lower value 1 | locus YLR113W, strain HOG1, stronger effect = lower value 0.95 | locus YLR221C, strain rsa3, stronger effect = lower value 0.943 | locus YLR258W, strain gsy2, stronger effect = lower value 0.963 | locus YLR262C, strain YPT6 (second series), stronger effect = lower value 0.965 | locus YLR262C, strain YPT6, stronger effect = lower value 1 | locus YLR268W, strain sec22, stronger effect = lower value 0.992 | locus YLR320W, strain mms22, stronger effect = lower value 0.933 | locus YLR330W, strain CHS5, stronger effect = lower value 0.997 | locus YLR342W, strain FKS1 (second series), stronger effect = lower value 0.993 | locus YLR342W, strain FKS1, stronger effect = lower value 0.948 | locus YLR357W, strain rsc2, stronger effect = lower value 0.974 | locus YLR370C, strain arc18, stronger effect = lower value 0.981 | locus YLR371W, strain rom2, stronger effect = lower value 1.01 | locus YLR384C, strain iki3, stronger effect = lower value 0.975 | locus YLR418C, strain cdc73, stronger effect = lower value 0.995 | locus YML016C, strain PPZ1, stronger effect = lower value 1 | locus YML032C, strain rad52, stronger effect = lower value 1 | locus YML120C, strain ndi1, stronger effect = lower value 0.982 | locus YML124C, strain tub3, stronger effect = lower value 0.995 | locus YMR058W, strain fet3, stronger effect = lower value 0.965 | locus YMR078C, strain ctf18, stronger effect = lower value 1 | locus YMR125W, strain sto1, stronger effect = lower value 0.985 | locus YMR129W, stronger effect = lower value 0.975 | locus YMR205C, strain PFK2, stronger effect = lower value 0.946 | locus YMR223W, strain ubp8, stronger effect = lower value 1 | locus YMR231W, strain pep5, stronger effect = lower value 0.946 | locus YMR263W, strain SAP30, stronger effect = lower value 0.996 | locus YMR307W, strain GAS1, stronger effect = lower value 0.92 | locus YNL067W, strain RPL9B, stronger effect = lower value 0.981 | locus YNL071W, strain lat1, stronger effect = lower value 0.949 | locus YNL153C, strain GIM3, stronger effect = lower value 0.988 | locus YNL183C, strain NPR1, stronger effect = lower value 0.99 | locus YNL209W, strain ssb2, stronger effect = lower value 0.996 | locus YNL233W, strain BNI4, stronger effect = lower value 0.991 | locus YNL248C, strain rpa49, stronger effect = lower value 0.963 | locus YNL250W, strain rad50, stronger effect = lower value 1.01 | locus YNL271C, strain bni1, stronger effect = lower value 0.989 | locus YNL298W, strain CLA4, stronger effect = lower value 1 | locus YNL307C, strain MCK1, stronger effect = lower value 1 | locus YNL322C, strain KRE1 (second series), stronger effect = lower value 0.979 | locus YNR049C, strain mso1, stronger effect = lower value 0.97 | locus YNR052C, strain pop2, stronger effect = lower value 0.996 | locus YOL012C, strain htz1 1.12 | locus YOL147C, strain pex11, stronger effect = lower value 0.988 | locus YOR001W, strain rrp6, stronger effect = lower value 0.956 | locus YOR061W, strain CKA2, stronger effect = lower value 0.995 | locus YOR069W, strain VPS5, stronger effect = lower value 1 | locus YOR070C, strain gyp1, stronger effect = lower value 1 | locus YOR080W, strain dia2, stronger effect = lower value 0.978 | locus YOR083W, strain WHI5, stronger effect = lower value 0.971 | locus YOR106W, strain vam3, stronger effect = lower value 0.963 | locus YOR136W, strain idh2, stronger effect = lower value 1 | locus YOR144C, strain elg1, stronger effect = lower value 0.996 | locus YOR184W, strain ser1, stronger effect = lower value 0.969 | locus YOR231W, strain MKK1, stronger effect = lower value 1.01 | locus YOR265W, strain rbl2, stronger effect = lower value 0.975 | locus YOR270C, strain vph1, stronger effect = lower value 0.88 | locus YOR290C, strain snf2, stronger effect = lower value 0.974 | locus YOR316C, strain cot1, stronger effect = lower value 1.01 | locus YPL051W, strain arl3, stronger effect = lower value 1 | locus YPL078C, strain atp4, stronger effect = lower value 0.972 | locus YPL106C, strain sse1, stronger effect = lower value 0.982 | locus YPL240C, strain hsp82, stronger effect = lower value 0.971 | locus YPL256C, strain CLN2, stronger effect = lower value 1.04 | locus YPR119W, strain clb2, stronger effect = lower value 0.995 | locus YPR141C, strain kar3, stronger effect = lower value 1.01 | locus YPR163C, strain tif3, stronger effect = lower value 1.01 | locus YPR167C, strain met16, stronger effect = lower value 0.994 | strain wtn01, stronger effect = lower value 1.01
